SW480 rereplic: induces DNA re-replication in SW480 colon adenocarcinoma cells. SW480 DNA re-replication, Hoechst DNA content imaging, 48 h. Potency, µM (highest dose often 46.1 µM), for the others: at the top dose re-replication activation, most hits filed as activators. 340,000 tested, 1.8% active. AID 624297; also: % of control where 0% means no effect; nearly all actives have a fitted effect of over 55% in size
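DNA re-replication was detected as more nuclei of elevated Hoechst intensity after 48 hr exposure to compound (23 nL pinned per well of 250 cells).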
MCF10A rerep: induces DNA re-replication in MCF 10a normal breast cells. MCF 10A DNA re-replication, Hoechst nuclear intensity, 48 h. 350,000 tested, 2.9% active. AID 624296. Potency, µM (top dose mostly 46.1 µM), for inactives: at the top dose activity, positive = re-replication, hits mostly activators; also: % of control where 0% means no effect; nearly all actives have a fitted effect of over 50% in size
RGS4 inh: human RGS4 inhibition; 390,000 tested, 0.039% active; P49798; Potency, µM (highest dose often 114 µM), without a hit: at the top dose activity change, negative = inhibition, hits mostly inhibitors; Transcreener GDP fluorescence polarization, RGS4-accelerated GTP hydrolysis; also: % is scaled to controls: 0 for no effect and ±100 for the full control effect; nearly all actives have a fitted effect of over 75% in size
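MLSMR compounds (23 nl, pin-transferred) preincubated 10 min at room temperature with a 500nM (2x) first reagent, then RGS4 at 900nM (2x) plus Transcreener GDP mix added; fluorescence polarization (620/688 nm) read before and after 90 min at 30 °C.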
KB-V1 cytotox: KB-V1 MDR subline cytotoxicity; Potency, µM (series often up to 46.1 µM), hits mostly cytotoxic; KB-V1 MDR cells viability, CellTiter-Glo, 72 h; AID 1347076; 400,000 tested, 3.4% active; also: % is scaled to controls: 0 for no effect and ±100 for the full control effect; nearly all actives have a fitted effect of over 60% in size
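qHTS viability screen in drug-selected KB-V1 MDR cells: 72 h compound treatment at 37 degrees C, ATP luminescence end point.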
KB-3-1 tox: KB-3-1 parental cell cytotoxicity. KB-3-1 viability, CellTiter-Glo ATP luminescence, 72 h. Potency, µM (highest dose often 46.1 µM), most hits filed as cytotoxic. 400,000 tested, 1.4% active; also: % is scaled to controls: 0 for no effect and ±100 for the full control effect; nearly all actives have a fitted effect of over 60% in size
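Here the drug-naive KB-3-1 line serves as comparator for MDR sub-line selectivity; cells received compound titrations, 72 h at 37 °C, then CellTiter-Glo readout.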
TSG101-PTAP inh: blocks PTAP/TSG101 interaction to inhibit HIV-1 budding | Q99816 | Fluorescence polarization, FITC-PTAP peptide / Tsg101 binding | AID 493005 | Potency, µM (highest dose often 115 µM), for the others: top-dose activity change, negative = inhibition, actives largely listed as inhibitors | 340,000 tested, under 10 active; active = well fitted inhibition curve with a large enough effect in the main read-out, with a control signal flat, not every such curve was filed as active; inconclusive = small, poorly fitted or top-dose-only effect, or effect the other way, or a change in a side signal; inactive = no such curve, though single readings can be large or run the other way; also: % of control where 0% means no effect
Target sequence (Q99816 whole entry, looked up): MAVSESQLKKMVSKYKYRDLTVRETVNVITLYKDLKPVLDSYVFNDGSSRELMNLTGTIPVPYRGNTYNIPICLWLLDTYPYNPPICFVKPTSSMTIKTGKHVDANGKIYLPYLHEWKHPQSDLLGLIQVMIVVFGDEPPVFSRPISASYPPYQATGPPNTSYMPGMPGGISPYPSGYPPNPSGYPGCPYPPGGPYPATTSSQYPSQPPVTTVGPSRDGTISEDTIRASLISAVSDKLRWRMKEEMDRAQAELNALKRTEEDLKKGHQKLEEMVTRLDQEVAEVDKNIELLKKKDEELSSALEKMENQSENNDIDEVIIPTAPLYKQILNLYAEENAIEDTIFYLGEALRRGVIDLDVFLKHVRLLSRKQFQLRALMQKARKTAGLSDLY
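Steps: Tsg101 binding domain dispensed (10 uM final), compounds pinned in DMSO, FITC-labeled PTAP-motif peptide added (50 nM final); after 20 min binding at room temperature, polarization measured.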
* hit, by the source's call; i = inactive; ? = inconclusive; . = not tested or not shown. Compounds with a hit are over-represented: about 6.6% of the library has one in this group of screens. Unless noted, calls follow the shape of the dose curve; as a rule, active = well fitted curve in the direction sought with a large enough effect; inconclusive = small, poorly fitted or top-dose-only effect, or another doubt; inactive = no such curve, though single readings can be large; an effect the other way counts as inactive or inconclusive. Potency is read from the fitted curve at half-maximal effect.

SMILES	SW480 rereplic	MCF10A rerep	RGS4 inh	KB-V1 cytotox	KB-3-1 tox	TSG101-PTAP inh
C=CCN1C(=O)/C(=C/c2ccc(O)cc2)S/C1=N/c1nccs1	5%	23µM*	-16%	i	i	7%
CC(C)Oc1ccc(CNC(=O)CC(c2ccccc2)c2cc(Cl)ccc2O)cc1 (configuration not stated)	18%	?	-5%	23µM*	i	-5%
Nc1n[nH]c2cc(=O)n(-c3cccc(C(F)(F)F)c3)nc12	7.3µM*	-2%	-5%	i	i	-14%
CCOC(=O)c1cc(NC(=O)N(CC)C2CCCCC2)c(C)nc1C	-2%	13%	18%	23µM*	i	-1%
Cc1ccc2c(CC(=O)Nc3cc(C(F)(F)F)ccc3Cl)coc2c1C	.	.	-17%	i	i	.
Cc1ccc(NC2=C/C(=N/S(=O)(=O)c3cccs3)c3ccccc3C2=O)cc1C	-5%	?	25%	i	i	0%
CC(=O)c1sc2c(c1OC(=O)c1ccccc1)c(=O)n(-c1ccccc1)c(=S)n2-c1ccccc1	-4%	?	-16%	9.2µM*	8.2µM*	-3%
CCOC(=O)C1C(=O)C=C(c2ccc(C)cc2)CC1c1ccc([N+](=O)[O-])cc1 (configuration not stated)	-21%	-1%	-16%	7.3µM*	i	1%
Oc1ccc(N=Nc2ccccc2)cc1	-5%	-5%	-18%	i	i	-1%
CCc1nnc(NC(=O)c2sc3nc4c(cc3c2N)CCCCC4)s1	8.2µM*	16µM*	?	i	?	1%
Cc1ccc(-n2c(C)nc3c(cnn3-c3ccccc3)c2=O)cc1	.	.	-2%	16µM*	?	.
CCCCN(CCCC)S(=O)(=O)c1ccc(NS(=O)(=O)c2ccc(NC(C)=O)cc2)cc1	2%	15µM*	-4%	i	i	-1%
O=C(Nc1ccc(F)c(F)c1)c1cc(S(=O)(=O)NCc2ccc3c(c2)OCO3)ccc1F	.	.	-13%	.	.	.
Cc1cc(NC(=O)CSc2nc3c(sc4ccccc43)c(=O)n2CCc2ccccc2)n[nH]1	2%	11%	-5%	i	i	0%
O=C(Nc1nc(-c2ccc(F)c(F)c2)cs1)c1cnccn1	1%	6%	19%	i	i	-8%
COc1cccc(CN2C(=O)c3ccccc3Sc3ccc(C(=O)OCc4ccco4)cc32)c1	.	.	-27%	?	i	.
CCOc1ccccc1NC(=O)CN1C(=O)CC(c2ccc(OC)c(OC)c2)Sc2ccccc21 (configuration not stated)	.	.	2%	18µM*	?	.
O=C(CSc1nncs1)N1c2ccccc2Sc2ccccc21	21µM*	8.2µM*	6%	?	i	-14%
O=C(N/N=C/c1ccc(Cl)c([N+](=O)[O-])c1)c1cc(-c2ccccc2)nc2ccccc12	-10%	12µM*	13%	i	i	-1%
COc1cc(C(C(=O)NC2CCCCC2)N(Cc2cccs2)C(=O)Cc2c[nH]c3ccccc23)cc(OC)c1OC (configuration not stated)	-8%	7%	-13%	16µM*	?	-5%
COCc1nnc(NC(=O)c2ccc(S(=O)(=O)N3CCCc4ccccc43)cc2)o1	?	16µM*	-6%	?	?	9%
Cc1cc(Nc2cccc(Cl)c2C)n2nc(Cc3ccccc3)nc2n1	.	.	5%	i	i	.
Oc1ccc(Cl)cc1N=Nc1ccccc1	3%	4%	18%	i	i	1%
COCC(C)NC(=O)c1noc2c1CCc1cc(OC)ccc1-2 (configuration not stated)	1%	?	-20%	16µM*	i	-4%

Screening results as filed in PubChem BioAssay.
